High-throughput results deposited in PubChem BioAssay by National Center for Advancing Translational Sciences (NCATS).
NPC1 prom act: activators of NPC1 promoter; Huh7 NPC1 promoter luciferase reporter, 24 h; Potency, µM (highest dose often 9.22 µM), inactives show at the highest dose activation, hits mostly activators; 2.4% of 320,000 active; AID 485313; further: % of control where 0% means no effect; nearly all actives have a fitted effect of over 60% in size
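Luciferase expression driven by the NPC1 promoter was measured in stably transfected Huh7 cells after a 24 h compound incubation, using a luciferase reagent and a luminescence read.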
FLuc counter: counter-screen for miR-21 project: firefly luciferase inhibitors or activators; Potency, µM (series often up to 57.5 µM), without a hit: at the top dose activity change, negative = inhibition, hits mostly inhibitors; P08659; AID 588342; purified FLuc, Km substrates, luminescence inhibition; 6.9% of 360,000 active;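 further: plate controls were vehicle for no effect and reference inhibitor for full effect; nearly all actives have a fitted effect of over 55% in size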
Target sequence (P08659 whole entry, looked up): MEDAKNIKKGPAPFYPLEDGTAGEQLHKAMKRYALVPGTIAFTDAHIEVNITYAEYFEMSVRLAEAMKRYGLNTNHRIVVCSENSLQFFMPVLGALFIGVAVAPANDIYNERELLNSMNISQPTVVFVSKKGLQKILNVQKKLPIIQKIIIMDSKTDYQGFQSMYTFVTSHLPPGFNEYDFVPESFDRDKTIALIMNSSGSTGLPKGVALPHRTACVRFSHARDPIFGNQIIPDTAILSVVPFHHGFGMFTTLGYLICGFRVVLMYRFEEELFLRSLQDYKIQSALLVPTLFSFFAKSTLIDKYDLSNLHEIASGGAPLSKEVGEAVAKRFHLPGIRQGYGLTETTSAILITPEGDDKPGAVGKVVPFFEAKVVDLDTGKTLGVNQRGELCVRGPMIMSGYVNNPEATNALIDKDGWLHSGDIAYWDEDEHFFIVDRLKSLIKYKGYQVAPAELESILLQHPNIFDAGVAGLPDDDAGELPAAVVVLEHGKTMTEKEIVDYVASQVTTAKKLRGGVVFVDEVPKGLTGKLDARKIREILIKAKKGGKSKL
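Purified P. pyralis luciferase (10nM final) with 10uM D-luciferin and 10uM ATP (Km levels) in 50mM Tris acetate pH 7.5, 10mM Mg acetate, 0.01% Tween-20, 0.05% BSA; qHTS 6-point titration, ~60 µM downward; luminescence read.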
ELG1 genotoxic: inducers of genotoxicity in HEK293T ELG1-luciferase cells; 1.3% of 330,000 active; HEK293T ELG1-luciferase reporter, luminescence, 16 h; Potency, µM (series often up to 46 µM), inactives show top-dose activity change, positive = activation, most hits filed as activators; further: % of control where 0% means no effect; nearly all actives have a fitted effect of over 60% in size
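Luminescence read-out: rising ELG1-luciferase signal, reflecting elevated ELG1 protein under genetic stress, flags genotoxic compounds. Cells were treated for 16 hr at 37 °C before ONE-Glo detection.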
ELG1 repair inh: blocks ELG1-dependent DNA repair in HEK293T cells. AID 504467. HEK293T ELG1-luciferase reporter, luminescence, 16 h; DNA damage induced by 5-fluorouridine. Potency, µM (highest dose often 46.1 µM), inactives show top-dose activity change, negative = inhibition, actives largely listed as inhibitors. 2.3% of 330,000 active; further: on the % scale 0 is the no-effect control and ±100 the full control effect; nearly all actives have a fitted effect of over 55% in size
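5-Fluorouridine DNA damage + compound/DMSO, 2,000 cells/well, 16 h, 37 °C/5% CO2. ONE-Glo, 30 min RT, luminescence. Readout = decrease in reporter signal.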
Rab9 promoter act: Rab9 promoter activation. Huh7 Rab9 promoter-luciferase reporter, luminescence, 24 h. AID 485297. Potency, µM (highest dose often 9.22 µM), without a hit: top-dose activation, negative = inhibition, usual class: activators. 2.8% of 320,000 active; further: % of control where 0% means no effect; nearly all actives have a fitted effect of over 60% in size
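Measured in stably transfected Huh7 cells bearing a Rab9 promoter–luciferase construct: 24 h compound treatment at 37 °C, followed by luminescence detection.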
SMN2 splice enh: SMN2 splice variant enhancement; HEK293 SMN2-luciferase splicing reporter, luminescence, 30-36 h; Potency, µM (highest dose often 46.1 µM), without a hit: at the highest dose activity change, positive = activation, actives largely listed as activators; 2.8% of 210,000 active; AID 1458; further: % of control where 0% means no effect; nearly all actives have a fitted effect of over 55% in size
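qHTS luciferase splicing reporter: luminescence rises when SMN2 exon 7 is included in transfected HEK293 cells. Compound exposure lasted 30-36 h at 37C, with 4.5 mM final sodium butyrate as control, followed by a ONE-Glo read.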
* hit, by the source's call. The list is not random: actives were taken first. Their share in the collection is about 9.2%. The call rests on the fitted dose curve; in most records, active means well fitted curve in the direction sought with a large enough effect; inconclusive means small, poorly fitted or top-dose-only effect, or another doubt; inactive means no such curve, though single readings can be large; an effect the other way counts as inactive or inconclusive. Potency means the concentration at half of the fitted maximal effect.

For COP(=O)(CC(=O)c1ccccc1)CC(=O)c1ccccc1 the results were NPC1 prom act -1%, FLuc counter -2%, ELG1 genotoxic -1%, ELG1 repair inh 4%, Rab9 promoter act -3% and SMN2 splice enh -3%.
For CCCCn1c(N)c(-c2nc3ccccc3s2)c2c([N+](=O)[O-])nn(C)c(=O)c21 the results were NPC1 prom act -7%, FLuc counter -13%, ELG1 genotoxic inconclusive, ELG1 repair inh 1µM*, Rab9 promoter act -10% and SMN2 splice enh -25%.
Nc1c(C(=O)N2CCOCC2)sc2nc3c(cc12)CCC3 was read as NPC1 prom act 1.3µM*, FLuc counter 7.6µM*, ELG1 genotoxic 2.9µM*, ELG1 repair inh inconclusive, Rab9 promoter act 0.89µM* and SMN2 splice enh 11µM*.
Screening CCOC(=O)N1CCN(Cc2cc(Cl)c3cccnc3c2O)CC1 returned NPC1 prom act -32%, FLuc counter -1%, ELG1 genotoxic inconclusive, ELG1 repair inh 3.7µM* and Rab9 promoter act -44%.
Screening O=C(NCc1ccccn1)c1ccc([N+](=O)[O-])cc1 returned NPC1 prom act -1%, FLuc counter -2%, ELG1 genotoxic -1%, ELG1 repair inh 9%, Rab9 promoter act -3% and SMN2 splice enh -5%.
Screening Cn1c(=O)c2c(ncn2Cc2cccc(Cl)c2)n(C)c1=O returned NPC1 prom act -7%, FLuc counter 0%, ELG1 genotoxic 3%, ELG1 repair inh -23%, Rab9 promoter act -24% and SMN2 splice enh -36%.
Screening O=S(=O)(c1cccs1)N1CCCc2cccc(O)c21 returned NPC1 prom act 8%, FLuc counter 19µM*, ELG1 genotoxic 5%, ELG1 repair inh inconclusive, Rab9 promoter act 3.5µM* and SMN2 splice enh 9%.
Screening CCc1ccc(-n2nc3cc(C)c(NC(=O)c4cccc5ccccc45)cc3n2)cc1 returned FLuc counter inconclusive and SMN2 splice enh -2%.
For COc1ccc(N(CC(=O)NCc2ccco2)C(=O)CCC(=O)Nc2ccccn2)cc1 the results were NPC1 prom act 1%, FLuc counter -1%, ELG1 genotoxic 2%, ELG1 repair inh -2% and Rab9 promoter act -2%.
COc1ccc(CNC(=O)c2cnn(-c3ccc(C)cc3)c2C2CCN(C(=O)OC(C)(C)C)CC2)cc1 was read as FLuc counter -6%.
`CCOCCCNC(=O)c1cc(Sc2cccc(Cl)c2)nc2ccccc12` gave FLuc counter -3%.
COCCOC(=O)C1=C(C)NC(=S)NC1/C=C/c1ccccc1 (stereo unspecified) was read as NPC1 prom act 3%, FLuc counter -2%, ELG1 genotoxic 3%, ELG1 repair inh 5.8µM*, Rab9 promoter act 0% and SMN2 splice enh -1%.
Screening Clc1ccc(/C=N/N2CCCCC2)cc1 returned NPC1 prom act 12%, FLuc counter 11µM*, ELG1 genotoxic 12%, ELG1 repair inh -9% and Rab9 promoter act 22%.
`NC(=O)c1ccccc1NC(=O)/C=C/c1c(Cl)cccc1Cl` gave NPC1 prom act inconclusive, FLuc counter 19µM*, ELG1 genotoxic 12%, ELG1 repair inh inconclusive, Rab9 promoter act 3.2µM* and SMN2 splice enh 46%.
COc1ccc(CCNC(=O)c2cc(Sc3cccc(Cl)c3)nc3ccccc23)cc1OC was read as FLuc counter 0%.
Screening COc1cc(/C=N/n2c(-c3ccc4c(c3)NC(=O)CO4)csc2=Nc2cccc(C)c2)ccc1O returned NPC1 prom act -2%, FLuc counter inconclusive, ELG1 genotoxic -12%, ELG1 repair inh 15µM*, Rab9 promoter act -3% and SMN2 splice enh -12%.
